Experimental data reported in PubChem BioAssay (NCATS).
Inconclusive results are not listed. Values without a mark were called inactive. Activity calls are given as the source filed them. Calls follow the shape of the dose curve; as a rule, active = well fitted inhibition curve with a large enough effect; inconclusive = small, poorly fitted or top-dose-only effect; inactive = flat fitted curve, though single readings scatter.

Test: qHTS to identify inhibitors of the type 1 interferon - major histocompatibility complex class I in skeletal muscle: primary screen against the NCATS LOPAC collection (AID 1347405);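 also: lytic HiBiT luminescence reporting HLA-B protein level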
Settings: iHSKM muscle cells, IFN-b-induced MHC-I HiBiT luminescence, 24 h; series mostly up to 45.9 µM; activity change, negative = inhibition: at the top concentration
Source text: Assay Submitter (PI): Travis B. Kinder Ph.D. & James Inglese Ph.D.
Assay Development and Screening Technology Laboratory (ADST)
National Center for Advancing Translational Sciences (NCATS), Rockville, MD
National Institute of Health (NIH), Bethesda, Maryland
Idiopathic inflammatory myopathies, collectively referred to as myositis, are a group of rare autoimmune diseases characterized by skeletal muscle inflammation, weakness, and usually accompanied by systemic pathologies of the skin, lungs, or vasculature. Current immunosuppressive therapies and glucocorticoids are often not curative and are accompanied by harsh side effects, especially in children with juvenile myositis. We initiated a drug repurposing and development program to identify more targeted, less toxic therapeutics to treat myositis. Although its cause is not known, muscle from a subset of patients have an abundance of the inflammatory type 1 interferon (IFN) and a down-stream product major histocompatibility complex class I (MHC class I), which are both thought to contribute to damage and weakness. We conducted quantitative high throughput screening on 6,576 compounds (4,679 unique) through a series of cell-based assays to identify those that inhibit the IFN-stimulated expression of MHC class I in muscle precursor cells (myoblasts). The compound identification and evaluation strategy utilized a primary screen with reporter-tagged MHC class I in genome-engineered myoblasts, ATP content counter screen for viability, HLA-ABC immunofluorescence secondary screen, and HLA-B RT-qPCR tertiary screen.
The primary screen utilized CRISPR/Cas9 genome-engineering of immortalized human myoblasts, C25cl48, where a pro-luminescent reporter HiBit was fused to the C-terminus of endogenous MHC class I allele HLA-B*08:01 (HLA-B HiBit myoblasts). HiBit is an 11 amino acid fragment of NanoLuc luminescent reporter (Promega Corporation), and when complexed to the larger LgBit fragment, the reconstituted enzyme produces light in the presence of furimazine substrate (Schwinn et al., 2018). Briefly, HLA-B HiBit myoblasts were plated into 1536-well plates, treated with 4.0 ng/ml human IFN-beta and 1,280 compounds from the Library of Pharmacologically Active Compounds 1280 library (LOPAC1280, Sigma Aldrich) in a 7-point, 1:4.3 titration with a high final concentration of 46 uM. After 24 hrs of treatment, cells were assayed by Nano-Glo HiBiT Lytic Detection System (Promega) and luminescence measured by a ViewLux 1430 Ultra HTS (Perkin Elmer).
Schwinn MK, Machleidt T, Zimmerman K, Eggers CT, Dixon AS, Hurst R, Hall MP, Encell LP, Binkowski BF, Wood K V. 2018. CRISPR-Mediated Tagging of Endogenous Proteins with a Luminescent Peptide. ACS Chem Biol 13:467-474. doi:10.1021/acschembio.7b00549
PROTOCOL TABLE (as described by Inglese et al., 2007)
SEQUENCE No. (e.g., 1, 2, 3, etc.); […] (e.g., Cells, Incubation, Reagent, etc.); VALUE; DESCRIPTION
1a; Cells; 5 uL; Use a Multidrop Combi (Thermo Scientific) to seed 350 cells/well into nine Greiner 1536 well white/solid bottom, high base, TC plates in 5 ul/well of iHSKM growth medium (GM) without dexamethasone into columns 1+2. Add metal lids with gas-exchange holes
1b; Cells; 5 uL; Use a Multidrop Combi (Thermo Scientific) to seed 350 cells/well into nine Greiner 1536 well white/solid bottom, high base, TC plates in 5 ul/well of iHSKM GM without dexamethasone + 4 ng/ml IFN-b into columns 3 - 48. Add metal lids with gas-exchange holes
2; Incubate; 1 hr; Incubate at 37 C, 5% CO2, 95% RH
3; Compounds; 23 nl; Use Pin Tool (Wako) to transfer DMSO control, ruxolitinib IFN-b inhibitor control [High Concentration = 80 uM final, 16-pt, 1:2 in duplicate], and library compounds in DMSO
4; Incubate; 24 hrs; Incubate at 37 C, 5% CO2, 95% RH
5; Dispense; 2.5 ul; Use BioRAPTR FRD (Beckman Coulter) to add HiBit lytic reagent
6; Incubate; 10 min; Incubate in the dark at ambient temperature for lysis
[…]
% is scaled to controls: 0 for no effect and ±100 for the full control effect; potency is read from the fitted curve at half-maximal effect.

| SMILES | activity change, negative = inhibition | Potency |
| --- | --- | --- |
| OC1(c2ccc(Cl)cc2)CCN(Cc2c[nH]c3ccccc23)CC1 | -6.24% |  |
| NC[C@@H]1O[C@H](c2ccccc2)Cc2c1ccc(O)c2O | -7.05% |  |
| NC(=O)c1cc[n+](CC2=C(C(=O)O)N3C(=O)[C@@H](NC(=O)[C@@H](c4ccccc4)S(=O)(=O)[O-])[C@H]3SC2)cc1 | -10.8% |  |
| NC(N)=[N+]1CCc2ccccc2C1 | -5.39% |  |
| CCCn1c(=O)c2[nH]c(-c3ccc(S(=O)(=O)O)cc3)nc2n(CCC)c1=O | -7.65% |  |
| Cc1cccc(C)c1OCC(N)C(C)C (stereo not given) | 2.48% |  |
| CC(C)C[C@H](NC(=O)[C@H](O)[C@H](N)Cc1ccccc1)C(=O)O | -6.58% |  |
| C[C@H](NC(=O)/C(C#N)=C/c1ccc(O)c(O)c1)c1ccccc1 | -29.5% |  |
| Cc1cc2c(cc1Cl)N(C(=O)Nc1ccnc3ccccc13)CC2 | -17.7% |  |
| NC(N)=NC(N)=Nc1cccc(Cl)c1 | 0.815% |  |
| NC1(C(=O)O)CCc2cc(C(=O)O)ccc21 (stereo not given) | -7.61% |  |
| N=C(N)SCCN | 6.78% |  |
| CCc1ccc2c(-c3cccc(Cl)c3)nc(=O)n(CC)c2n1 | -17.9% |  |
| O=C1OC(=O)C2C3CCC(O3)C12 (stereo not given) | -20.4% |  |
| O=c1ccn([C@@H]2O[C@H](COP(=O)(O)OP(=O)(O)O)[C@@H](O)[C@H]2O)c(=O)[nH]1 | 1.68% |  |
| NC1(C(=O)O)CC1 | 3.1% |  |
| CCCn1c(=O)c(C)cn2nc(N)nc12 | -0.822% |  |
| CCCCCC[C@@H]([C@@H](C)O)n1cnc2c(N)ncnc21 | -5.76% |  |
| O=C(O)CCC/C=C\C[C@@H]1[C@@H](/C=C/[C@H](O)C2Cc3ccccc3C2)[C@@H](F)C[C@@H]1O | 2.59% |  |
| COc1cc(/C=C(\C#N)C(=O)c2ccc(O)c(O)c2)cc(I)c1O | -18.8% |  |

| SMILES | activity change, negative = inhibition | Potency |
| --- | --- | --- |
| NC(=O)CC[C@H](N)C(=O)O | -12.4% |  |
| Cn1c(=O)c2[nH]c(-c3ccc(S(=O)(=O)O)cc3)nc2n(C)c1=O | -7.9% |  |
| N=C(N)SCCc1cnc[nH]1 | -14.6% |  |
| CC(N)=NCCCC[C@@H](N)C(=O)O | -5.05% |  |
| CC(=O)/C(C)=N/O | -13.7% |  |
| CCn1c(=O)[nH]c2cc(Cl)c(Cl)cc21 |  | 3.16 µM (active) |
| N[C@@H](CCC(=O)N[C@H](CSN=O)C(=O)NCC(=O)O)C(=O)O | 7.06% |  |
| CC(C)(C)c1cc(/C=C(\C#N)C(N)=S)cc(C(C)(C)C)c1O | -17.9% |  |
| CSC(=N)N | -2.73% |  |
| CC(C)[C@@H]1CC[C@@H](C)C[C@@H]1P(=O)(c1ccccc1)c1ccccc1 | -24.9% |  |
| Oc1cc2c(cc1O)C(c1ccccc1)CNCC2 (stereo not given) | 0.0043% |  |
| COc1ccccc1N1CCN(CCCCNC(=O)c2ccc3ccccc3c2)CC1 | -19.6% |  |
| CCCCCCCCCCCCCCSCC(=O)O | 3.56% |  |
| CCN1C(=O)C=CC1=O | -4.26% |  |
| CNc1ncnc2c1ncn2[C@H]1C[C@H](OP(=O)(O)O)[C@@H](COP(=O)(O)O)O1 | 2.25% |  |
| O[Si](CCCN1CCCCC1)(c1ccc(F)cc1)C1CCCCC1 (stereo not given) | 2.78% |  |
| CCN(c1nc(N)c(C(=O)N=C(N)N)nc1Cl)C(C)C | -13% |  |
| Cc1cc(Cn2cnc3c2C[C@@H](C(=O)O)N(C(=O)C(c2ccccc2)c2ccccc2)C3)ccc1N | -11.7% |  |
| O=C(O)C1=CCCNC1 | -1.88% |  |
| Nc1ccc(CCNc2ncnc3c2ncn3C2OC(CO)C(O)C2O)cc1 (stereo not given) | -14.6% |  |
